Screening results: PubChem BioAssay, Center for Chemical Genomics, University of Michigan
Dicer processing – inhibitors of human Dicer processing of pre-microRNA; cat-ELCCA pre-miR-21 Dicer processing, chemiluminescence; hits give high values; AID 1347074; Q9UPY3; 6% of 47,000 active; z-score at 25 µM; in the data active = z-score above about 3, passing the limit was not always enough;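 note: higher signal means more uncleaved substrate so more Dicer inhibition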
Large screens that a line does not name were inactive. This is one part of a sample in which hits are shown more often than they occur.

Cc1cc(C)cc(N2C(=O)CC(Nc3ccc(N4CCOCC4)cc3)C2=O)c1 (stereo unspecified)	none
COCCNS(=O)(=O)c1ccc(OC)c(-c2nnc3c4ccccc4c(C)nn23)c1	none
Cn1c2c(c(=O)[nH]c1=O)C(c1ccc(-c3ccccc3)cc1)C1=C(N2)c2ccccc2C1=O (stereo unspecified)	Dicer processing 4.6
CC(C)NC(=S)Nc1cccc2ccccc12	Dicer processing 6.1
CC1(C)OC(=O)C(=NNc2cc(C(F)(F)F)cc(C(F)(F)F)c2)C(=O)O1	Dicer processing 5.13
COc1ccc(OC)c(C2C(C(=O)OC(C)C)=C(C)NC3=C2C(=O)CC(c2ccc(Cl)cc2)C3)c1 (stereo unspecified)	none
CS/C(=N\S(=O)(=O)c1ccccc1)N1CCCCC1	none
O=C(c1cc2n(n1)C(C(F)(F)F)CC(c1ccc(Cl)cc1)N2)N1CCOCC1 (stereo unspecified)	none
CCCCCc1ccc(S(=O)(=O)Nc2nc(CC(=O)OCC)cs2)cc1	none
Clc1ccc2sc(Sc3ccccc3)nc2c1	none
C=CCN1C(=O)C2(/C(=C(/O)c3ccccc3)C(=O)C(=O)N2CCOC)c2ccccc21 (stereo unspecified)	none
Cc1nonc1NC(=O)OC1CCCCC1	Dicer processing 3.42
CCCSc1nc(N2CCCC2)c2c(c1C#N)CC(C)(C)OC2	Dicer processing 3.6
Cc1onc(-c2ccccc2Cl)c1C(=O)NN(C)C	none
Cn1c(=O)c2[nH]c(-c3ccco3)nc2n(C)c1=O	none
O=C(NCc1ccc2c(c1)OCCCO2)c1cnc2ccccc2n1	none
CCS(=O)(=O)Nc1c(C)n(C)n(-c2ccccc2)c1=O	none
Cc1cc2n(n1)C(c1ccc(O)c(O)c1)Nc1c(C)cccc1-2 (stereo unspecified)	none
Cc1cc(Br)c(NC(=O)C(Cl)Cl)c(Br)c1	none
O=S(=O)(c1ccc(Cl)cc1)N1c2ccccc2OC1c1ccc(Cl)c(Cl)c1 (stereo unspecified)	none
Cn1cnc2nc(SCC(=O)O)nc(N)c21	none
Cc1cc(C)n2nc(C(C)(C)C)c(Br)c2n1	none
Cc1ccc(O)c(C2=NN3C(C2)c2ccccc2OC3c2ccsc2)c1 (stereo unspecified)	none
CC(C)c1ccc(C2Oc3ccccc3C=C2[N+](=O)[O-])cc1 (stereo unspecified)	none
COc1ccccc1C1CC(=O)C2=C(C1)NC(C)=C(C(=O)OC(C)C)C2c1cccc(OC)c1OC (stereo unspecified)	none
O=C1c2cccc3cc([N+](=O)[O-])cc(c23)C(=O)N1Cc1ccncc1	Dicer processing 3.49
Cc1oc2ccc(NS(=O)(=O)c3ccc(Cl)cc3)cc2c1C(=O)OC(C)C	none
N#C/C(=C\Nc1ccccc1)S(=O)(=O)c1ccc(Cl)cc1	none
O=C(Nc1cccc(NC(=O)c2c(F)cccc2F)n1)c1c(F)cccc1F	none
Fc1ccc(Cn2nnc3ccccc32)cc1	none
O=C(c1cccnc1)N(c1ccc2oc(=O)sc2c1)S(=O)(=O)c1cccc2cccnc12	Dicer processing 4.1
COc1cc(C2NC(=O)c3c(sc4c3CCN(C)C4)N2)cc(Br)c1OC (stereo unspecified)	none
COCCN1C(=O)C(=O)/C(=C(\O)c2ccc3c(c2)CC(C)O3)C12C(=O)N(C)c1ccccc12 (stereo unspecified)	none
CCOC(=O)c1c(N)sc(C)c1C	none
CN(C)c1c(F)cc(/C(N)=N/O)cc1F	none
Brc1ccc(-c2noc(CSc3nnc(-c4ccco4)n3-c3ccccc3)n2)cc1	none
Cc1cc(C)cc(NC(=O)Oc2ccccc2N2CCCCC2)c1	none
O=C(Nc1ccc(Cl)cc1)N1CCOCC1	none
Cc1sc2ccccc2c(=O)c1Cc1ccc(Cl)c(Cl)c1	none
CCOC(=O)C1(C)C=C(Nc2ccc(OCC)cc2)C(=O)N1c1ccc(OCC)cc1 (stereo unspecified)	Dicer processing 3.2
Cc1ccc(CNS(=O)(=O)c2ccccc2)n1C	none
CCOc1ccccc1Oc1coc2cc(O)ccc2c1=O	Dicer processing 3.31
Cc1ccc2c(c1)-c1cc(C)nn1C(c1sccc1C)N2 (stereo unspecified)	none
O=C1CC(c2ccccc2Cl)Cc2c1cnn2-c1nc2ccccc2[nH]1 (stereo unspecified)	none
CCCN1C(=O)C2(/C(=C(/O)c3ccc(C)c(F)c3)C(=O)C(=O)N2CCCN(C)C)c2ccccc21 (stereo unspecified)	none
Cc1ccc(C)c(Nc2nnc(-c3ccc(C)c(S(=O)(=O)NCCO)c3)c3ccccc23)c1	none
COCCOc1ccc(NC(=O)c2cc(OC)c(OC)c(OC)c2)cc1	none
O=C1CCC(=O)N1c1cccc(-c2nc3ccccc3c(=O)o2)c1	none
Cc1cccc(C)c1-n1c(-c2ccncc2)n[nH]c1=S	none
Cc1ccc(Cl)cc1N1C(=O)CC(C)(C)CC1=O	none
O=C(c1ccc(Cl)cc1Cl)n1nccc1-c1ccc(-c2ccc(F)cc2F)o1	none
COc1ccc(/C=C/c2nc(-c3ccc(C)cc3)no2)cc1OC	Dicer processing 3.8
CC(C)(CO)NC(=S)Nc1ccc(F)cc1	none
Cc1cc(-c2nn(C)c(=O)c3ccccc23)cc(C)c1OCC(=O)NNS(=O)(=O)c1cc(Cl)ccc1Cl	none
COc1ccc(-c2cc3ncc(C(=O)c4cc(C)ccc4O)cn3n2)cc1	none
CCCN1C(=O)C(O)(CC(=O)c2c(C)n[nH]c2C)c2ccccc21 (stereo unspecified)	none
Cc1ccsc1C1CC(=O)Oc2c1c(=O)n(C)c1ccccc21 (stereo unspecified)	none
CCOC(=O)c1cnc2c(c(C)nn2C)c1Sc1ccc(Cl)cc1	none
Cc1ccc(S(=O)(=O)n2c(=O)oc3cc(Cl)ccc32)cc1	Dicer processing 16
CC(=O)Oc1ccc(-c2nc3ccc(C(=O)O)cc3s2)cc1	none
CCc1ccc(Oc2ccc(C(F)(F)F)cc2[N+](=O)[O-])cc1CC	none
Cc1ccc2c(c1)sc(/C=C1\Sc3ccccc3N1CCO)[n+]2C	none
COc1ccc(-c2c(Br)sc(S(C)(=O)=O)c2C#N)cc1	none
Cc1nnsc1C(=O)Nc1cc(-c2ccccc2)nn1C	none
COc1ccc(Cl)cc1N1C(=O)CC(NC(C)(C)C)C1=O (stereo unspecified)	none
O=[N+]([O-])c1cc(Cl)ccc1Oc1c(Cl)cccc1Cl	none
Cc1ccc(O)c(C2=Nc3ccccc3N=C(c3ccco3)C2)c1	Dicer processing 4
O=C1c2oc3ccc(Cl)cc3c(=O)c2C(c2ccc(O)cc2)N1Cc1ccc2c(c1)OCO2 (stereo unspecified)	none
CC(C)(C)c1cc(Cl)c(OS(=O)(=O)c2cc(Cl)cc(Cl)c2)c(Br)c1	none
O=C1C2ON(c3ccccc3)C(c3cc(Br)ccc3O)C2C(=O)N1c1ccccc1 (stereo unspecified)	Dicer processing 4.7
O=S(=O)(Nc1ccc(O)c(-c2c(O)ccc3ccccc23)c1)c1ccc(Cl)cc1	Dicer processing 8.5
CCOc1ccc(C2c3c(oc4ccccc4c3=O)C(=O)N2c2ccc(C)cn2)cc1 (stereo unspecified)	Dicer processing 3.6
Cc1ccc(C2CC(C(F)(F)F)n3nc(C(=O)NCc4c(C)nn(C)c4C)c(Cl)c3N2)cc1 (stereo unspecified)	none
CCC(C)OC(=O)C(C)Oc1ccc2c(=O)c(-c3ccc(Cl)cc3)coc2c1 (stereo unspecified)	none
Nc1c(C(=O)Nc2ccc(Cl)cc2)sc2nc3c(cc12)CCC3	none
CO/C(N)=N/C(=S)Nc1ccc(F)cc1F	none
O=C1c2ccccc2C(=O)C1(c1ccccc1)[N+](=O)[O-]	Dicer processing 3.1
COc1cc(C2Nc3cccc4cccc(c34)N2)ccc1O	Dicer processing 3.64
Cc1ccc(CSc2nnc(-c3ccncc3)o2)cc1	none
CCSCCOC(=O)C1=C(C)NC2=C(C(=O)CC(C)(C)C2)C1c1ccc(OC(C)=O)cc1 (stereo unspecified)	none
COc1ccc(C2CC(C(F)(F)F)n3ncc(C(=O)O)c3N2)cc1OC (stereo unspecified)	none
CCOC(=O)c1cn(Cc2ccccc2)c2cc(C)nn2c1=O	none
O=C(NCc1ccccc1)c1nn2c(c1Br)NC(c1ccccc1)CC2C(F)(F)F (stereo unspecified)	Dicer processing 5.2
Cn1c(=O)c(I)c(O)c2ccccc21	Dicer processing 5.3
COC(=O)CSc1nc(C)nc2c1oc1ccccc12	none
Cc1n[nH]c(=O)nc1NCCCN(C)C	none
O=C1C(=O)N(CCCN2CCOCC2)C(c2ccccc2F)/C1=C(\O)c1ccc(Cl)cc1 (stereo unspecified)	none
Cc1ccc(Sc2c(C(=O)O)cnc3c2c(C)nn3C)cc1	none
COc1ccc2c(c1)N(C)/C(=C/c1ccc3ccccc3[n+]1C)S2	none
O=C(O)CC1(CC(=O)N2CCC(n3cccc3)CC2)CCCC1	none
